From PubChem BioAssay
IP6K1 inhibitor: blocks human inositol hexakisphosphate kinase 1 | IP6K1 kinase, ADP-Glo luminescence, 2 h; active compounds read low | activity change, % (series mostly up to about 58 µM) | actives 0.81% (n = 140,000); in the data active means activity change below about -25%; further: on the % scale 0 is the no-effect control and ±100 the full control effect
Target sequence (Q92551 whole entry, looked up): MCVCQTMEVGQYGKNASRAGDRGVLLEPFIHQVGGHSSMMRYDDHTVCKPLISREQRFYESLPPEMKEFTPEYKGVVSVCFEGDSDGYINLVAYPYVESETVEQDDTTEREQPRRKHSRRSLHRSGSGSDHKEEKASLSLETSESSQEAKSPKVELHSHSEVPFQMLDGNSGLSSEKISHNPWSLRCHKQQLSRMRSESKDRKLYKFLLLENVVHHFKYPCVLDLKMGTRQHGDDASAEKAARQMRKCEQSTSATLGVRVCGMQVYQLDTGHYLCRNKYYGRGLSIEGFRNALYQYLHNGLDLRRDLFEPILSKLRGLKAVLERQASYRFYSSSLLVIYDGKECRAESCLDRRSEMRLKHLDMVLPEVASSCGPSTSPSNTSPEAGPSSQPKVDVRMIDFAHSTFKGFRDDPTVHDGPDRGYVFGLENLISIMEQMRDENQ
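ADP-Glo luminescence measures ADP made by human IP6K1 during a 2 h RT reaction with ATP/IP6 (mix at 1.3 mM/130 uM); top library doses 57.5 and 19.1 uM final.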
KDM5B inh: KDM5B demethylase inhibition; Q9UGL1; KDM5B demethylase, FDH-coupled NADH fluorescence (FDH is formaldehyde dehydrogenase); Potency, µM (series often up to 57.7 µM), most hits filed as inhibitors; actives 2.6% (n = 220,000); AID 1347165; active means well fitted inhibition curve with a large enough effect; inconclusive means small, poorly fitted or top-dose-only effect; inactive means no such curve, though single readings can be large or run the other way; further: potency means the concentration at half of the fitted maximal effect; 0% is about no effect; nearly all actives have a fitted effect of over 70% in size
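Compound dilutions met 200 nM (final) KDM5BΔAP for 10 min at room temperature before substrate addition. The substrate mix held 12.5 µM H3K4me3 with cofactors 25 µM α-ketoglutarate and 50 µM Fe²⁺. NADH signal gain over 30 min defined activity.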
* marks the source's active call; other numbers are inactive results; i = inactive; ? = inconclusive; . = not tested or not shown. A selection: hits, their analogues and other compounds. The true share with any hit is near 2.7%.

SMILES	IP6K1 inhibitor	KDM5B inh
Cc1noc(-c2ccn3c(CNC(=O)c4cccc(Cl)c4)nnc3c2)n1	8	i
CCn1cnc2c1c(=O)n(CC(=O)Nc1ccccc1N1CCCC1)c(=O)n2Cc1ccccc1	.	i
COCCn1ccc2c(C3=CCOCC3)nc(-c3cccc(O)c3)cc21	0	40µM*
CC(C)c1ccc(C2=NN(c3ccccc3)C(=O)CC2)cc1	.	i
Cc1ccc(C)c(-n2nnnc2SCc2nc3ccccc3o2)c1	.	i
Cc1cccc(NC(=O)C(C#N)=C2CCCCC2)c1	.	i
COc1ccc2c(c1)CCN=C2C[C@H]1CN(C(=O)CC(C)(C)C)CC[C@H]1CC(=O)O	17	28µM*
CN(C)C[C@@H]1CN(c2ncccn2)C[C@H]1NC(=O)c1ccc2[nH]ccc2c1	-1	32µM*
COCCNC(=O)c1ccc2nccn2c1	-2	35µM*
COCCOCC1(CNC(=O)c2nc3ccccc3[nH]2)C[C@@H](O)[C@@H](O)C1 (stereo not given in full)	2	32µM*
O=C(c1ccsc1)N(Cc1ccco1)C1CC1	.	i
CCc1noc(-c2cccn3c(CNC(=O)c4ccc(F)cc4)nnc23)n1	11	25µM*
N#Cc1nc(COc2ccc(Br)cc2)oc1N1CCCCC1	.	i
COc1ccc(OCC(O)CN2CCC(=O)N(Cc3ccccc3)Cc3sccc32)cc1 (stereo not given)	9	.
COc1cc2c(=O)c(S(=O)(=O)c3ccc(F)cc3)cn(Cc3ccc(Cl)cc3)c2cc1OC	-14	i
c1ccc(-c2noc(-c3cncnc3NCC3CCCCC3)n2)cc1	-7	28µM*
COCC(=O)NC[C@@H]1C=C(C)[C@H](CC(=O)N2CCN(c3ccccn3)CC2)C[C@H]1C(C)C	13	32µM*
COc1ccc(-c2ccc3c(n2)CN(Cc2ccccc2F)C(=O)CO3)cc1OC	-8	?
COc1ccc(-c2cn(C)c(=O)n3cc(CN4CCNC(=O)C4)nc23)cn1	-2	?
COc1cc(F)ccc1-c1cc(C(=O)NCc2cnn(C)c2)c2c(c1)N(C)CCO2	-22	40µM*
CN(C)C[C@@H]1CN(c2ncccn2)C[C@H]1NS(=O)(=O)c1cccs1	31	?
O=C(Nc1ccc(Cl)cc1)N1Cc2[nH]cnc2C[C@H]1c1nc(-c2ccc3ccccc3c2)no1	0	?
COc1cc(-c2nc3cnccn3c2Nc2ccc(C(C)C)cc2)ccc1O	-10	?
CC(=O)Nc1cccc(C(=O)NCc2nnc3ccc(-c4ccc(C)cc4)nn23)c1	8	?
O=C(/C=C/c1cc(Cl)cc(Cl)c1O)c1ccccc1	.	i
SMILES	IP6K1 inhibitor	KDM5B inh
CCNC(=O)c1ccccc1SCC	.	i
N#Cc1cccc(CN2Cc3[nH]cnc3C[C@H]2C(=O)NCc2ccco2)c1	18	32µM*
Cc1noc(C)c1-c1cc2cc(CO)oc2c(-c2ccccc2)n1	-22	?
COCc1ccc2c(c1)c(OC(C)(C)C(=O)NC1CCC(O)CC1)nn2Cc1ccccc1 (stereo not given)	9	25µM*
COc1ccc(-c2noc(-c3nc(Cc4ccccc4)no3)n2)cc1	3	32µM*
CC(C)Oc1ccc(C(=O)Nc2ccc(Oc3ccc(Cl)cc3)cc2)cc1	.	i
CCc1c(C(=O)Nc2sc(C)c(C)c2C#N)csc1C	.	i
CCCc1noc(-c2cccn3c(CNC(=O)c4ccc(F)cc4)nnc23)n1	17	14µM*
CCOc1ccc(NC(=O)C(CC)CC)c2cccnc12	.	i
Cc1nn2c(c1-c1cccnc1N1CCOCC1)N(CCc1ccccc1)CCC2	7	?
O=C(O)Cn1ccc2cc(OCC3CCN(C(=O)Cc4ccccc4)CC3)cnc21	-4	40µM*
CCn1cc(C(CC(=O)N2CCC(C)CC2)c2cccc(Cl)c2)c2ccccc21 (stereo not given)	-3	?
O=C(Nc1oc2ccccc2c(=O)c1-c1cccc(Cl)c1)c1cccs1	.	i
Cc1c(-c2ccccc2F)[nH]c2ccc(CNC(=O)CCC3=NNC(=O)CC3)cc12	-15	?
CC(=O)Nc1ccc(NC(=O)COC(=O)Cc2cccc3ccccc23)cc1	.	i
O=C(Nc1ccc(Cl)cc1Cl)c1ccc2cncn2c1	-5	28µM*
COCCNC(=O)N[C@@H]1CN(c2ncccn2)C[C@H]1CN(C)C	9	22µM*
Oc1ccc(-n2nnnc2SCc2ncc(-c3ccc(Cl)cc3)o2)cc1	.	i
Cc1ccc(C(=O)Nc2ccc3c(c2)nc(CSc2nccc(C)n2)n3C)cc1	.	i
CC1(C(=O)NCc2cnccn2)CCc2cnc(Nc3ccccc3)nc21 (stereo not given)	4	i
O=C(NCc1ccc2c(c1)OCO2)c1nc(-c2ccc(Cl)cc2)c2cnccn12	0	28µM*
Cc1ccc(C(=O)C(C)C(=O)c2ccc(C)c(C)c2)cc1C	.	i
CC(C)(C)CNC(=O)c1nc[nH]c1C(=O)N1CCOCC1	.	i
O=C(NC1CCN(c2ccnc3ccnn23)C1)c1ccc2c(c1)OCO2 (stereo not given)	22	.
Cc1cn2cc(CNC(=O)c3ccc(CN4CCCN(C)CC4)[nH]c3=O)nc2s1	14	28µM*
SMILES	IP6K1 inhibitor	KDM5B inh
CC1CCN(Cc2ccc(C(=O)O)cc2)CC1	.	i
COc1ccc2cc(-c3[nH]ncc3CN3CCCC3c3nonc3C)ccc2c1 (stereo not given)	.	i
COc1cccc(-c2cc3c(=O)n(CCNC(=O)c4c(F)cccc4F)ccn3n2)c1	-12	?
CCOC(=O)[C@@H]1CN(C(=O)Cc2ccc(OC)cc2)[C@H]2c3ccc(OC)cc3O[C@@H]12	19	.
COc1cccc2cc(S(=O)(=O)N3CCCCCC3)c(=O)oc12	.	i
Nc1nc(N)c(S(=O)(=O)c2ccccc2)c(Nc2ccccc2)n1	-2	i
COc1cc(OC)cc(C(=O)N2CCCC3(C2)Nc2cccnc2NC3=NC2CCCC2)c1 (stereo not given)	5	28µM*
Cc1cccc(/C=N/Nc2ccc(Cl)c(Cl)c2)c1	.	i
COCCNC(=O)C1(C)CCc2cnc(NCc3ccccc3)nc21 (stereo not given)	-6	35µM*
COC(=O)NC1CCN(c2nc3ncccc3o2)CC1	-10	35µM*
Cc1ccc(CN2CC(Oc3ccccc3C(=O)N3CCOCC3)C2)cc1C	-9	i
O=C(NCCCn1cccn1)c1cccnc1N1CC2CC(C1)[C@H]1CCCC(=O)N1C2 (stereo not given in full)	-2	28µM*
c1ccc(CN2CCn3c(nnc3C3CCNCC3)C2)cc1	-9	100µM*
Cc1ccc(-c2cc3c(ccn3CC3CCN([S+](C)(=O)[O-])CC3)c(N3CCOCC3)n2)cn1	2	32µM*
CCCc1noc(-c2cccn3c(CNC(=O)c4cccc(F)c4)nnc23)n1	-3	25µM*
COc1ccc(-c2ccnc3nc(C(C)C)nn23)cc1OC	-5	28µM*
COc1cccc(C(=O)N[C@H]2[C@H](O)[C@H](O)C[C@@H]2c2ccc(N3CCOCC3)nc2)c1	-6	35µM*
COc1ccc(C(=O)N2CCC(N3CC4CC(C3)[C@H]3CCCC(=O)N3C4)CC2)cc1 (stereo not given in full)	0	i
O=C1CC(c2ccccc2)Cc2[nH]c(=O)c(C(=O)Nc3cccc(Cl)c3)cc21 (stereo not given)	-4	i
Cc1ccc2nc(C3CCCN(Cc4ccccc4)C3)[nH]c(=O)c2c1 (stereo not given)	3	i
